Source: PubChem BioAssay (The Scripps Research Institute Molecular Screening Center)
An excerpt weighted towards active compounds, which were near 0.83% of everything screened.
SRC3 inh: inhibits human SRC3 coactivator; Q9Y6Q9; HEK293 GAL4-SRC3 luciferase reporter, luminescence; inhibition, % at 3.6 µM; 0.17% of 360,000 active; AID 588352;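 active = inhibition above a per-campaign cutoff, the mean of all compounds plus 3 SD, cut at about 60% in these data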;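 also: 0% = DMSO-treated cells and 100% = gossypol-treated cells at 36 µM; higher means less SRC3-driven luciferase light from the GAL4 reporter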
NR5A2 inv ag: inverse agonists of human LRH-1 (NR5A2); O00482; inhibition, % at 3.6 µM; HEK293T StAR-luciferase reporter, LRH-1 transfected, 24 h; 0.13% of 360,000 active;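 active = inhibition above the mean inhibition of all tested compounds plus 3 SD, cut at about 73% in these data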;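 also: 0% = DMSO wells and 100% = reporter-only cells lacking LRH-1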
COUP-TFII inh: blocks human COUP-TFII nuclear receptor. P24468. HEK293T NGFI-A luciferase reporter, luminescence. inhibition, % at 8.6 µM. 0.7% of 370,000 active. AID 686940;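 active = inhibition above a per-plate cutoff, mean inhibition of test wells between control levels plus 3 SD, cut at about 38% in these data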;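 also: cells cotransfected with COUP-TFII expression vector driving the NGFI-A reporter; 0% = median of COUP-TF2 test wells and 100% = reporter-only cells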
SRC2 inh: inhibits human steroid receptor coactivator 2; Q15596; HEK293 GAL4-SRC2 luciferase reporter, luminescence; inhibition, % at 9 µM; 0.17% of 370,000 active; AID 651957;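 active = inhibition above the mean inhibition of all tested compounds plus 3 SD, set per campaign, cut at about 52% in these data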;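 also: 0% = DMSO treated cells and 100% = cells given Gossypol at 36 µM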
SRC1 inh: human NCOA1 inhibition; Q15788; HEK293 GAL4-SRC1 luciferase reporter, luminescence; inhibition, % at 3.6 µM; 0.12% of 360,000 active; AID 588354;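 active = inhibition above the campaign mean plus 3 SD, with each screening campaign given its own cutoff, cut at about 60% in these data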;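 also: 0% = DMSO treated cells and 100% = gossypol at 36 µM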
VP16 Luc counter: VP16 inhibition counter-screen for COUP-TFII; HEK293 Gal4-VP16 luciferase reporter, luminescence; 25% of 2,500 active; inhibition, % at 8.5 µM; shares compounds with COUP-TFII inh; in the data active = inhibition above about 13%
COUP-TFII conf: COUP-TFII (NR2F2) inhibition, confirmation assay | 45% of 2,500 active | inhibition, % at 8.5 µM | HEK293 NGFI-A luciferase reporter, luminescence | shares compounds with COUP-TFII inh;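 active = mean inhibition over three repeats above a set limit taken from the earlier primary screen, cut at about 38% in these data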;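 also: 100% = cells given the luciferase reporter alone without the COUP-TF2 vector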
* hit, by the source's call; . = no result shown.

SMILES	SRC3 inh	NR5A2 inv ag	COUP-TFII inh	SRC2 inh	SRC1 inh	VP16 Luc counter	COUP-TFII conf
Cc1ccc(CNC(=O)C(=O)NCC2OCCN2S(=O)(=O)c2ccc(C)cc2)cc1 (stereo unspecified)	14	4	19	-3	-50	.	.
CCNc1nc2c(c(=O)n(C)c(=O)n2C)n1Cc1ccc(Cl)cc1	15	29	53*	26	25	6	36
COc1cccc(N2CCN(C(=O)c3ccc(CSc4nc5ccncc5[nH]4)cc3)CC2)c1	-12	-12	42*	18	-11	2	16
COc1cccc(CNC(=O)c2cc3c(C)nc4ccccc4c3o2)c1	-19	22	38*	22	2	3	16
COc1ccc2c(c1)c(C(C)=O)c(C)n2CCc1ccccc1	28	17	53*	13	19	4	23
Nc1ccc(-c2nc3c(Cl)cc(N)cc3[nH]2)cc1	38	17	48*	53*	38	57*	36
CCCCN1C=CC(=C2C(=O)c3ccccc3C2=O)C=C1	60	-9	80*	76*	44	67*	67*
COC(=O)c1cn(CCOc2ccc(C)cc2)c2ccccc12	6	0	-9	-2	9	.	.
COc1ccc(-c2c[n+]3c(n2-c2ccccc2)CCCCC3)cc1	33	40	33	10	36	.	.
CN(C)c1ccc(C=C2SC(=S)N(Cc3ccco3)C2=O)cc1	-11	21	40*	-12	-14	-18	-2
O=C(O)CCCc1nc(-c2ccc(Cl)cc2)no1	13	12	44*	40	3	32*	14
CCCCOc1ccc(Br)cc1CSC(=N)N	-1	41	76*	41	-5	4	44*
Nn1c(SCC(=O)N2CCOCC2)nnc1-c1n[nH]c2c1CCC2	.	.	8	-6	.	.	.
CCOC(=O)CC[C@@H]1CC[C@]2(CCCN(Cc3ccc(OC)cc3)C2)O1	.	.	8	-5	.	.	.
FC(F)(F)c1ccc(-c2nc3ccccc3s2)cc1	-43	-5	8	-43	-66	.	.
COP(=O)(CC(=O)C(Cc1ccccc1)NC(=O)OC(C)(C)C)OC (stereo unspecified)	.	.	2	-15	.	.	.
CCN(CC)c1ccc(C(=C2C=CC(=[N+](CC)CC)C=C2)c2ccccc2)cc1	62*	95*	105*	94*	33	98*	113*
Clc1ccc([C@H]2OC[C@@]3(CNCc4ccc5c(c4)OCO5)CS[C@H](c4ccc(Cl)cc4)N23)cc1	.	.	-7	.	.	.	.
CC(C)CN1C(=O)C[C@@]2(C(=O)N(C)c3ccc(NC(=O)C(C)(C)C)cc32)C1c1ccccc1 (stereo partly specified)	.	.	-1	3	.	.	.
C=CCCC(=O)N1CCC(C(=O)NCC2COc3ccccc3O2)CC1 (stereo unspecified)	.	.	-7	7	.	.	.
COc1ccc(CC(=O)Nc2cccc(-c3nnc(-c4ccc(C)cc4)o3)c2)cc1OC	0	8	-1	-11	-7	.	.
C=CCN1c2ccccc2Sc2cnccc21	19	-23	3	32	17	.	.
CC(C)(C)c1ccc(OCCC(=O)OCC(=O)NC2CC2)cc1	-2	6	43*	40	13	17*	4
CCCN1C=CC(=C2C(=O)c3ccccc3C2=O)C=C1	67*	28	85*	85*	47	73*	85*
O=C(NCC1COc2ccccc2O1)c1ccc(NC(=O)C(Cl)Cl)cc1 (stereo unspecified)	.	.	-34	-36	.	.	.
COC(=O)c1cccc(OC[C@@H](O)CN2CCC(C(O)(c3ccccc3)c3ccccc3)CC2)c1	.	.	-22	-1	.	.	.
CC(C)(C)NCC(=Cc1ccccc1)C(=O)c1ccccc1	56	82*	72*	68*	51	48*	80*
